Screening data deposited in PubChem by several laboratories.
esBAF inh: Bmi1 luciferase reporter increase in mESCs, primary screen, esBAF inhibitor project, mouse ES cells, Bmi1 luciferase knock-in, single point; 24 h; 100% = twice the neutral-well signal; reporter increase, % at 12.5 µM; actives 2% (n = 350,000); in the data active = activation above about 40%; inconclusive = no clear call, values can overlap the other calls;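 note: 0% = median of the plate's neutral control wells and 100% = double that signal; a rise in the Bmi1 reporter signal indicates esBAF inhibition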
MITF TRPM1 HTS: activators of MITF-driven TRPM1 promoter reporter, primary screen, cell-based, SK-MEL-5, luciferase, single point; actives 0.75% (n = 300,000); activation, % at 12.5 µM; SK-MEL-5 TRPM1-promoter luciferase, 24 h; % of positive control, neutral wells = 0;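 active = mean activation of at least 80% with every replicate also reaching 80%; inconclusive = mean reaches 80% but some replicate falls short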;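 note: 0% = neutral control wells and 100% = parthenolide positive control wells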
Wnt bcat act: Wnt/beta-catenin pathway activators, primary screen, cell-based, plate reader, single point | actives 1.2% (n = 300,000) | Wnt/beta-catenin reporter cell assay, activator | activation, % at 9.35 µM | AID 743398, 2014; in the data active = activation above about 30%, passing the limit was not always enough; inconclusive = no clear call, values can overlap the other calls;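 note: 0% = neutral control wells and 100% = positive control wells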
AHR activator: AHR activators, primary screen, cell-based, luminescence, luciferase reporter, human; actives 2.5% (n = 320,000); AHR-responsive luciferase reporter cells; Aryl hydrocarbon receptor (Homo sapiens), P35869; activation, % at 5 µM; in the data active = activation above about 47%;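 note: 0% = vehicle wells and 100% = reference agonist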
Target sequence (P35869 whole entry, looked up): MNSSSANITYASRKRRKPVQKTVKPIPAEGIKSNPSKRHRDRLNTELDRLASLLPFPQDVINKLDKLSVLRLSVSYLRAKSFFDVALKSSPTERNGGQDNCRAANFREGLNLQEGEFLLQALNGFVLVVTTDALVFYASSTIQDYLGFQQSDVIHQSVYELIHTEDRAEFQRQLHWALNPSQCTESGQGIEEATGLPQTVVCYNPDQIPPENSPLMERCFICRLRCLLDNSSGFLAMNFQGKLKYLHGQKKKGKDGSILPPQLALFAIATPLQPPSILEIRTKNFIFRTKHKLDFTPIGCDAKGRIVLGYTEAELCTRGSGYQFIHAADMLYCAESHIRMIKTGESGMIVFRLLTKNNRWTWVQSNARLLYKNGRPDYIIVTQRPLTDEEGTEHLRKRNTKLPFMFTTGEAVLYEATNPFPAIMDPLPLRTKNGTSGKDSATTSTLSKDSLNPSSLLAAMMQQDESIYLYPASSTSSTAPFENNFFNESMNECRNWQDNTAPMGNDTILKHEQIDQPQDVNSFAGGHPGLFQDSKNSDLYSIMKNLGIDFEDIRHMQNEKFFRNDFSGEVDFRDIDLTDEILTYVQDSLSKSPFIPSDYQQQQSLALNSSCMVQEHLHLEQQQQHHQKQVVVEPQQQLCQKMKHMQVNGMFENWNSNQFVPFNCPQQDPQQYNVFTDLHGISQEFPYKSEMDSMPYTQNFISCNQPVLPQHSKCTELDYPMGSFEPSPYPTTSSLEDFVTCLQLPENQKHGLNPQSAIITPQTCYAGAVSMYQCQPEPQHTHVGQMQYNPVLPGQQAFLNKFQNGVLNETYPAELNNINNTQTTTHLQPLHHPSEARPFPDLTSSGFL
FXN GAA850 act: FXN promoter activators, primary screen, cell-based, luciferase luminescence, HEK293 lucGAA850. HEK293 lucGAA850 FXN promoter luciferase reporter, 24 h; percent of 10 µM SAHA response. activation, % at 6 µM. actives 0.56% (n = 360,000);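 active = activation above the average of all compounds screened plus 3 SD, cutoff fixed separately per campaign, cut at about 7.5% in these data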;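 note: 0% = DMSO wells and 100% = 10 µM SAHA wells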
Ring1 derepress: Ring1 mRNA increase in mouse ESCs, confirmation, esBAF inhibitor project, cell-based, mouse ESC, RT-qPCR, cherry-pick; 550 tested, under 10 active; mouse ESC E14, Ring1 mRNA RT-qPCR fold change; shares compounds with esBAF inh; fold change at 33 µM;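 active = Ring1 gene expression raised more than 2-fold over untreated cells in both replicates at either tested dose; inconclusive = only one replicate above 2-fold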;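 note: Ring1 transcript normalised to actin housekeeping signal by TaqMan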
esBAF Fgf4 qPCR: Fgf4 mRNA decrease in mouse ESCs, confirmation, esBAF inhibitor project, cell-based, mouse ESC, RT-qPCR, cherry-pick | actives 4% (n = 550) | shares compounds with esBAF inh | Fgf4 expression fold change at 33 µM | AID 743177, 2013 | mouse ESC E14, Fgf4 mRNA qPCR fold change; stronger effect = lower value;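 active = Fgf4 expression under 0.8 fold of control in both repeat measurements at one or both tested doses; inconclusive = under 0.8 fold in just a single repeat measurement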;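 note: Fgf4 transcript normalised to actin in duplex TaqMan qPCR; cells exposed to compound for 24 h before lysis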
esBAF Bmi1 qPCR: esBAF inhibition via Bmi1 de-repression, confirmation, cell-based, RT-qPCR, mouse ESC, single point, cherry-pick. shares compounds with esBAF inh. mouse ESE14 ES cells, Bmi1 mRNA qPCR fold; stronger effect = higher value. fold change at 33 µM. 550 tested, under 10 active;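 active = Bmi1 expression fold change above 6 at either tested concentration, seen in replicate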
A549 tox SP: A549 cell cytotoxicity, cytotoxicity control, plate reader, single point, cherry-pick; cell viability change % (negative = cytotoxic), % at 25 µM, hits read low; 550 tested, under 10 active; shares compounds with esBAF inh; AID 743188, 2013; call rule not given here
HepG2 cytotox SP: HepG2 cell cytotoxicity, cytotoxicity control, plate reader, single point, cherry-pick. shares compounds with esBAF inh. stronger effect = lower value. activity change, negative = inhibition, % at 25 µM. actives 4% (n = 550). AID 743189, 2013; in the data active = activity change below about -50%
HEK293 tox SP: HEK293 cell cytotoxicity, cytotoxicity control, plate reader, single point, cherry-pick. shares compounds with esBAF inh. activity change, negative = inhibition, % at 25 µM, hits read low. actives 3% (n = 550); in the data active = activity change below about -38%, passing the limit was not always enough
Starred values were filed as active, the others as inactive; ? = inconclusive; . = no result given. Hits are enriched below; roughly 4.2% of the tested compounds scored in any of these assays.

SMILES	esBAF inh	MITF TRPM1 HTS	Wnt bcat act	AHR activator	FXN GAA850 act	Ring1 derepress	esBAF Fgf4 qPCR	esBAF Bmi1 qPCR	A549 tox SP	HepG2 cytotox SP	HEK293 tox SP
Cc1ccc(S(=O)(=O)N[C@@H]2CC[C@@H](CC(=O)NCCc3ccncc3)O[C@H]2CO)cc1	-4.1	.	.	.	.	.	.	.	.	.	.
COc1ccc2nc(C(c3ccc(C)cc3)n3c(-c4ccccc4Br)nc4ccccc43)[nH]c2c1 (stereo unspecified)	?	.	-2.8	.	.	0.963	1.17	1.72	-8.1	3.6	-25.3
O=C(C[C@@H]1CC[C@@H]2[C@H](COC[C@@H](O)CN2Cc2nccs2)O1)NCc1ccccc1	-1.8	.	.	.	.	.	.	.	.	.	.
COc1ccc(C(=O)N2C[C@@H]3[C@H](c4ccccc42)[C@H](CO)N3Cc2ccc(Cl)cc2)cc1	-6.5	.	.	.	.	.	.	.	.	.	.
CC=Cc1ccc2n(c1=O)C[C@@H]1[C@@H](CO)[C@H](C(=O)NCC3CC3)[C@H]2N1C(=O)CC (mixture of isomers)	3.0	.	.	.	.	.	.	.	.	.	.
Cc1ccc(NC(=O)Nc2ccc(F)cc2)cc1Cl	68.0*	43.5	8.4	3.1	-1.4	1.28	0.97	1.65	-2.2	-34.2	-2.6
O=C(NCc1ccccn1)Nc1ccc(Br)cc1Cl	56.2*	?	24.5	0.7	2.1	1.05	0.92	0.978	4.9	44.2	7.2
Cc1cccn2cc(-c3ccccc3)nc12	.	38.5	.	38.4	3.3	.	.	.	.	.	.
C=CCNc1nc(NCc2ccc(NC(C)=O)cc2)c2sc(-c3ccccc3)cc2n1	65.9*	.	-0.4	.	3.7	.	.	.	-69.2*	-88.5*	-121.4*
Brc1ccc2[nH]ncc2c1	-0.1	-7.7	2.9	2.3	4.2	.	.	.	.	.	.
Cc1ccc(-c2csc(NC(=O)c3c(C)noc3C)n2)cc1C	19.8	43.9	-4.1	-0.3	2.1	.	.	.	.	.	.
COc1ccc(Cl)c(-c2cc(C(=O)Nc3ccccc3)[nH]n2)c1	97.0*	.	-2.5	.	2.0	1.22	?	1.42	-2.8	-1.6	-19.8
COc1ccccc1C=Cc1ccnc2ccccc12	81.9*	-2.0	-2.8	.	4.9	1.07	0.49*	11.1*	-7.6	34.4	-37.0
Cc1ccc(Cl)c2c(N=Nc3ccccc3)c(O)[nH]c12	57.6*	35.4	14.2	.	5.3	1.49	0.98	1.56	3.5	24.3	-9.1
COc1cc(/C=C/c2nc3ccccc3c(=O)[nH]2)ccc1OC(F)F	55.5*	?	34.7*	3.4	3.4	1.18	1	1.47	-7.6	-23.8	-1.3
C[C@H](CO)N1C[C@H](C)[C@H](CN(C)C(=O)Nc2ccc3c(c2)OCO3)OCc2cn(nn2)CCCC1=O	-2.6	.	.	.	.	.	.	.	.	.	.
Fc1ccc2cc(-c3ccsc3)ncc2c1	59.9*	72.6	36.3*	50.7*	4.7	1.3	0.816	1.61	2.0	-2.4	-6.0
Cc1cc(Cl)c(O)c(-n2nc3ccccc3n2)c1	60.9*	64.9	-2.7	20.6	4.2	0.943	0.957	1.23	5.3	-37.7	4.3
CC1CCN(c2oc(-c3cccc4ccccc34)nc2C#N)CC1	67.1*	?	-4.2	3.7	3.3	0.969	0.949	1.45	-1.2	-52.6*	-18.6
O=C(NCC[C@@H]1CC[C@@H](NS(=O)(=O)c2cccc(F)c2)[C@@H](CO)O1)C1CCCCC1	6.3	.	.	.	.	.	.	.	.	.	.
O=C(CCC(=O)Nc1ccc(F)cc1)N/N=C/c1ccc(O)cc1O	.	-7.4	-0.6	0.8	1.1	.	.	.	.	.	.
Cc1nc(-c2ccc(Cl)cc2)sc1C1(C)CC(c2cccnc2)=NO1 (stereo unspecified)	77.4*	63.7	21.9	16.2	2.0	1.26	0.916	1.35	1.0	-46.0	-11.6
O=C(C[C@H]1CC[C@H]2[C@@H](COC[C@@H](O)CN2C(=O)c2ccccc2)O1)NCc1ccc(-c2ccccc2)cc1	2.3	.	.	.	.	.	.	.	.	.	.
CCNC(=O)C[C@H]1C=C[C@H](NC(=O)C2CC2)[C@H](CO)O1	-3.7	.	.	.	.	.	.	.	.	.	.
CCC(=O)Nc1ccc2c(c1)C(=O)N(C)C[C@H](OC)[C@H](C)CN(CC1CC1)[C@H](C)CO2	4.3	.	.	.	.	.	.	.	.	.	.
SMILES	esBAF inh	MITF TRPM1 HTS	Wnt bcat act	AHR activator	FXN GAA850 act	Ring1 derepress	esBAF Fgf4 qPCR	esBAF Bmi1 qPCR	A549 tox SP	HepG2 cytotox SP	HEK293 tox SP
Cn1c(/N=C(\N)c2ccccc2)nc2ccccc21	82.9*	.	3.6	.	3.1	1.19	0.871	1.65	-7.7	-5.1	-12.2
CN(C)C(=O)C[C@@H]1CC[C@@H](NC(=O)NC2CCCCC2)[C@H](CO)O1	-1.3	.	.	.	.	.	.	.	.	.	.
COc1cc(/C=N/NC(=O)C(C)n2nnc3ccccc32)ccc1O (stereo unspecified)	-3.7	0.3	.	2.0	0.7	.	.	.	.	.	.
COC(=O)c1sccc1NC(=O)c1ccc(OC)cc1	75.8*	.	7.6	16.8	1.6	1.33	1.04	1.88	-19.0	-12.9	-5.6
COc1ccc(Cl)c(-c2cc(C(=O)Nc3ccc(F)cc3)[nH]n2)c1	68.8*	.	2.1	.	3.7	1.35	0.847	1.51	10.5	11.9	10.5
COc1cc(NC(=O)C2CCCCC2)c(OC)cc1NC(=O)c1ccco1	-2.7	.	.	15.7	0.7	.	.	.	.	.	.
Cc1cc(NCCCN2CCOCC2)n2ncc(-c3ccccc3)c2n1	22.8	41.9	.	38.2	4.5	.	.	.	.	.	.
COc1ccc(NC(=O)c2cc(F)cc(F)c2)cc1Cl	57.5*	.	56.3*	2.5	2.8	1.38	1.13	1.5	-6.9	-10.8	-0.3
COc1ccc(-c2cnc(C(O)c3ccccc3)[nH]2)cc1 (stereo unspecified)	64.7*	.	-0.5	.	3.4	1.26	1.03	1.33	11.4	12.8	-2.1
Cc1cc(N2CCOCC2)nc2ccc(NC(=O)CCC(=O)N3CCN(c4ccccc4F)CC3)cc12	74.1*	119.6*	13.1	11.6	-0.4	0.86	1.06	1.01	7.2	7.4	5.1
Fc1ccc(Nc2nnc(-c3ccncc3)s2)cc1Cl	66.8*	.	1.1	.	3.9	1.17	0.881	1.56	-6.4	-24.9	-2.3
